Screens from PubChem.
KCNQ2 inh = KCNQ2 (rat) channel inhibition. O88943. CHO-K1 KCNQ2, FluxOR thallium flux, 20 min; hits give low values. B-score at 10 µM. 310,000 compounds, 1.1% hits. AID 2156;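 active = fluorescence ratio B-score at most minus 3 library SDs, with starting brightness B-score within 2 library SDs, cut at about -5.5 in these data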
KCNQ2 enhance = enhances the rat KCNQ2 potassium channel. O88943. CHO-K1 KCNQ2, FluxOR thallium flux fluorescence; hits give high values. B-score at 10 µM. 310,000 compounds, 0.54% hits;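 active = fluorescence ratio B-score at least 3 SD of library B-scores, with initial fluorescence B-score within 3 of them, cut at about 5.3 in these data; same plate scores as AID 2156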;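 also: B-score of peak minus minimum over baseline fluorescence ratio after K+ and Tl+ stimulus; positive B-score means potentiation of KCNQ2 with more thallium influx and brighter signal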
Kir21 confirm = confirmation of mouse Kir2.1 potassium channel inhibitors. shares compounds with KCNQ2 enhance. Kir2.1-expressing cells, FluxOR thallium flux fluorescence; hits give low values. Tl flux remaining, % of negative control (hits give low values), % at 10 µM. 2,300 compounds, 41% hits;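 active = Primary-screen hit whose thallium flux fell at least 3 control SD below untreated wells in both duplicates, with normal baseline fluorescence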;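 also: 0% = blank wells without stimulus and 100% = stimulated no-compound controls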
HEK293 Tl flux = alters thallium flux in parental HEK293 cells, Kir2.1 counter-screen | shares compounds with KCNQ2 enhance | FluxOR thallium flux fluorescence; 0% = unstimulated blank wells | FluxOR signal as % of negative control (100 = no effect), % at 10 µM | 2,300 compounds, 19% hits;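 active = dye signal at least 3 control SD above or below untreated wells in both duplicates, raw fluorescence within 3, either direction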;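 also: percent is based on the flux ratio of peak minus minimum fluorescence over baseline F0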
CHO-K1 ctr = parental CHO-K1 activity in KCNQ2 potentiator counter-screen; shares compounds with KCNQ2 enhance; parental CHO-K1 cells, FluxOR thallium flux fluorescence; zero = vehicle mean+3SD, 100% = vehicle-minus-blank window; activity increase over 3SD of controls, % at 10 µM; 1,200 compounds, 43% hits;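 active = signal rise of at least 3 SD above the untreated control mean, in both duplicate wells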;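 also: counter screen of KCNQ2 potentiator hits so any rise reflects channel-independent effects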
KCNQ1 pot spec = human KCNQ1 counter-target activity of KCNQ2 potentiators | shares compounds with KCNQ2 enhance | CHO KCNQ1 stable, FluxOR thallium flux fluorescence; beyond 3SD, as % of vehicle-control signal | activation over 3SD threshold, % at 10 µM | 1,200 compounds, 28% hits | AID 2283;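 active = fluorescence ratio rise of at least 3 SD of vehicle wells above their mean, in both replicate wells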;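 also: 0% = vehicle mean plus 3 SD and 100% = vehicle minus unstimulated blank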
KCNQ2 pot conf = confirmation of rat KCNQ2 potassium channel potentiators. shares compounds with KCNQ2 enhance. CHO-KCNQ2 cells, FluxOR thallium flux fluorescence. potentiation, less the hit threshold, % at 10 µM. 1,200 compounds, 68% hits;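 active = fluorescence ratio rising 3 SD or more over the vehicle control mean in both replicates, plus primary screen hit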;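 also: peak minus minimum thallium fluorescence divided by baseline after K/Tl stimulus; 0% = vehicle mean plus 3 SD and 100% = vehicle minus unstimulated blank difference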
Kir2-1 sel = mouse Kir2.1 off-target activity of KCNQ2 potentiators; shares compounds with KCNQ2 enhance; HEK293 Kir2.1, FluxOR thallium flux fluorescence; activity over 3SD threshold, % at 10 µM; 1,200 compounds, 2% hits;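 active = fluorescence ratio rise of at least 3 SD above the vehicle-control mean, seen in both replicates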;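 also: 0% = vehicle mean plus 3 SD and 100% = vehicle minus no-stimulus blank window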
KCNQ2 W236L pot = rat KCNQ2 W236L mutant potentiation by KCNQ2 potentiators; shares compounds with KCNQ2 enhance; 940 compounds, 10% hits; CHO KCNQ2-W236L, automated patch clamp current; AID 2558; current increase over 3SD of negative controls (%), hits give high values, % at 25 µM;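 active = current increase at least 3 SD of the untreated controls above them in both duplicate recordings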
Target sequence (O88943 whole entry W236L, looked up): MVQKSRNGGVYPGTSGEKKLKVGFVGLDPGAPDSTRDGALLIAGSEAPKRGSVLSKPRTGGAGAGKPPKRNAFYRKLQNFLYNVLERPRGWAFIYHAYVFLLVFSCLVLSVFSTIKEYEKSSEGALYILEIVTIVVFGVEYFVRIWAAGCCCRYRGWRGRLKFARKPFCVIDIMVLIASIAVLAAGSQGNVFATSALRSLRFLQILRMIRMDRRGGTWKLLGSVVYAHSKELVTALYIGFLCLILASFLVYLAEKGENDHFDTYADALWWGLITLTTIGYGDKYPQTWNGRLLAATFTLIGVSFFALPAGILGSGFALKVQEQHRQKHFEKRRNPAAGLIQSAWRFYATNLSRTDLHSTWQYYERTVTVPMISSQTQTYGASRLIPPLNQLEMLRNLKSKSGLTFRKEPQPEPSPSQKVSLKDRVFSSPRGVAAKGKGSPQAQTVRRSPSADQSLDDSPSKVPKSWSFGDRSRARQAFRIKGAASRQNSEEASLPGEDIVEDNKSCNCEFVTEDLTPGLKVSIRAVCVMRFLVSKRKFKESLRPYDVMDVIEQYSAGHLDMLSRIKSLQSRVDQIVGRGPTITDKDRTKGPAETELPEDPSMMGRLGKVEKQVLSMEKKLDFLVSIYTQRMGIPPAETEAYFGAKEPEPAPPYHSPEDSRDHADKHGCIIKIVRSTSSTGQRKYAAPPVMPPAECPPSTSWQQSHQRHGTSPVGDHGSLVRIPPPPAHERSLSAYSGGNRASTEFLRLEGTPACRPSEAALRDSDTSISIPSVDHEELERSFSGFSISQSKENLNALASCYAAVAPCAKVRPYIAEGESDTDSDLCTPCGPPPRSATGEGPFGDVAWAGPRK
The depositor's hits bear a star; i = inactive; x = not tested or not shown. Compounds with a hit are over-represented: about 1.6% of the library has one in this group of screens.

SMILES	KCNQ2 inh	KCNQ2 enhance	Kir21 confirm	HEK293 Tl flux	others
C=CCn1c(Cc2cccs2)nnc1SCC(=O)Nc1cc(OC)cc(OC)c1	i	x	x	x
CC1CCN(CC(=O)Nc2ccc(N3CCCCCC3)cc2)CC1	i	5.9*	x	x	CHO-K1 ctr=7.2*;KCNQ1 pot spec=-15;KCNQ2 pot conf=-11;Kir2-1 sel=-62
C=CCn1c(O)c(N=NC(=S)Nc2ccccc2F)c2ccccc21	i	2.1	x	x
COc1ccc(CNCc2cc3c(cc2[N+](=O)[O-])OCO3)cc1	i	1.4	x	x
Cc1c(/C=C2\SC(=O)N(CC(=O)Nc3ccc4c(c3)OCO4)C2=O)c2ccccc2n1C	i	x	x	x
C/C(N)=C(/C#N)C(=O)CSc1nc2ccccc2c(=O)n1Cc1ccc(F)cc1	i	5.5*	i	167%*	CHO-K1 ctr=-8;KCNQ1 pot spec=16*;KCNQ2 pot conf=3.4*;Kir2-1 sel=-37;KCNQ2 W236L pot=i
Cc1onc(-c2ccccc2)c1C(=O)N/N=C/c1ccc([N+](=O)[O-])c(O)c1	i	x	x	x
COc1ccc(NC(=O)CN2C(=O)NC3(CCCC3)C2=O)c(OC)c1	i	x	x	x
COC(=O)C1(O)CC(CC(C)C)=NN1C(=O)c1ccccc1 (centres undefined)	i	8.8*	i	i	CHO-K1 ctr=8.6*;KCNQ1 pot spec=-10;KCNQ2 pot conf=23*;Kir2-1 sel=-42;KCNQ2 W236L pot=i
COc1ccc2ccccc2c1CNC(C)CCc1ccccc1 (centres undefined)	i	x	40%*	i
CC(C)Cc1ccc(C(C)C(N)=NCCc2ccccc2)cc1 (centres undefined)	i	x	i	i
O=C(NCc1ccco1)c1nc2nc(-c3cccs3)cc(C(F)(F)F)n2n1	i	0.75	x	x
O=C(NC(Nc1nc2ccc([N+](=O)[O-])cc2s1)(C(F)(F)F)C(F)(F)F)c1cccnc1	i	1.3	x	x
O=C(O)CC(Cc1ccc(Cl)cc1)C(=O)NCC12CC3CC(CC(C3)C1)C2 (centres undefined)	i	1.4	x	x
Cc1ccc(NC(=S)NCc2ccc(F)cc2)c(C)c1	i	5.5*	i	i	CHO-K1 ctr=-7;KCNQ1 pot spec=-8;KCNQ2 pot conf=42*;Kir2-1 sel=-53;KCNQ2 W236L pot=i
CC1CN(c2ccc([N+](=O)[O-])c(NCCOc3ccccc3)c2)CC(C)N1 (centres undefined)	i	x	x	x
O=S(=O)(Nc1ccccc1N1CCOCC1)c1ccc(F)c(Cl)c1	i	x	46%*	i
CC(C)OC(=O)c1cc2c(ccn2C)n1CC(=O)N1CCC(Cc2ccccc2)CC1	i	9.9*	i	i	CHO-K1 ctr=40*;KCNQ1 pot spec=70*;KCNQ2 pot conf=7.1*;Kir2-1 sel=-20;KCNQ2 W236L pot=i
COc1cccc2c1OCC/C2=N\NC(=O)COc1ccc(C)cc1	i	0.24	x	x
CCC(=O)N(CCC(c1ccccc1)c1ccco1)Cc1cccs1 (centres undefined)	-14*	-14	62%*	i
O=C(O)Cc1cc2c(s1)CCCCC2	i	1.1	x	x
OCCCCNCc1ccc(OCc2ccc(Cl)cc2Cl)cc1	i	x	33%*	i
Cc1ccc(C(=O)N/C(=C\c2ccc(-c3cccc([N+](=O)[O-])c3)o2)C(=O)NCCCN(C)C)cc1	i	1.7	x	x
COc1cc(CNCc2ccccn2)ccc1OCC(N)=O	i	1.8	x	x
O=c1[nH]c(C(F)(F)F)nc2ccccc12	i	0.68	x	x
SMILES	KCNQ2 inh	KCNQ2 enhance	Kir21 confirm	HEK293 Tl flux	others
O=C(Cc1ccccc1)Nc1nc(=O)c2ccccc2s1	i	2.7	x	x
CC1CCCC(n2c(=S)[nH]c3ccccc3c2=O)C1C (centres undefined)	i	11*	i	i	CHO-K1 ctr=-15;KCNQ1 pot spec=-19;KCNQ2 pot conf=6.8*;Kir2-1 sel=-27;KCNQ2 W236L pot=i
Cc1cccc(NC(=O)CSc2nnc(-c3ccco3)c(-c3ccco3)n2)c1C	i	0.13	x	x
Cc1nnc2n(-c3ccccc3)c(=O)c3c4c(sc3n12)COC(C(C)C)C4 (centres undefined)	i	0.2	x	x
COc1ccc2ccccc2c1CNCc1ccc(C)cc1	i	x	22%*	i
C=CCn1c(CCCNC(=O)C(C)(C)C)nc2ccccc21	i	1.2	x	x
O=C(c1ccco1)N1CCN(C(=O)c2ccc(COc3ccc4c(c3)CCC4)o2)CC1	i	x	x	x
COc1ccc(C)cc1NC(=O)C(=O)NNC(=O)c1ccco1	i	15*	i	359%*	CHO-K1 ctr=3.4*;KCNQ1 pot spec=-31;KCNQ2 pot conf=54*;Kir2-1 sel=-12;KCNQ2 W236L pot=i
Cc1cccc(/N=C/c2nc(-c3ccccc3Br)oc2O)n1	i	x	x	x
CC1CCN(C(=S)NC(=O)c2ccccc2)CC1	i	0.9	x	x
COc1cccc(OCC(O)CN2CCN(c3ccccn3)CC2)c1 (centres undefined)	i	0.33	x	x
CC(C)(C)c1cc(-c2n[nH]c(=S)n2-c2ccccc2F)n[nH]1	i	5.3*	i	154%*	CHO-K1 ctr=-5;KCNQ1 pot spec=-39;KCNQ2 pot conf=44*;Kir2-1 sel=-36;KCNQ2 W236L pot=20%*
O=C(N1CCCCC1)C1(c2ccccc2)CCCCC1	i	x	x	x
CCn1c(C(=O)NC(C)c2ccc3c(c2)OCCO3)cc2sccc21 (centres undefined)	i	x	x	x
Cc1cc2ccccn2c1C(=O)c1ccncc1	i	1.3	x	x
CC(=O)Nc1ccc(NC(=O)CN(c2cccc(C(C)=O)c2)S(C)(=O)=O)cc1	i	x	x	x
O=C1C(=C(c2ccccc2)c2ccccc2)Nc2ccccc21	i	x	x	x
CCCn1c2ccccc2c2cnn(CC(=O)N3CCN(C4CCCCC4)CC3)c(=O)c21	i	9*	i	i	CHO-K1 ctr=-7;KCNQ1 pot spec=35*;KCNQ2 pot conf=20*;Kir2-1 sel=-46;KCNQ2 W236L pot=i
CCCOc1ccc(CCC(=O)N/N=C/c2ccco2)cc1	i	1.3	x	x
COc1ccc(CC(=O)Nc2cc(=O)n(C)c(=O)n2C)cc1OC	i	x	x	x
O=C(Nc1cccc(N=Cc2cc(Br)cc(Br)c2O)c1)c1ccco1	i	9.3*	i	i	CHO-K1 ctr=56*;KCNQ1 pot spec=49*;KCNQ2 pot conf=15*;Kir2-1 sel=-36;KCNQ2 W236L pot=i
O=C1C(c2ccc(F)cc2)N(C2CCCCC2)C(=O)CN1C1CCCC1 (centres undefined)	i	x	x	x
CN(C)S(=O)(=O)c1ccc(N2CCCC2)c(C(=O)NNC(=O)COc2ccccc2Cl)c1	i	x	x	x
CCOC(=O)NC1(C(F)(F)F)NC(=O)N(C2CCCCC2)C1=O (centres undefined)	i	x	x	x
CC1=NNC(=O)C1CC(=O)N/N=C/C=C/c1ccccc1 (centres undefined)	i	8.8*	i	i	CHO-K1 ctr=-10;KCNQ1 pot spec=-21;KCNQ2 pot conf=-14;Kir2-1 sel=-37
SMILES	KCNQ2 inh	KCNQ2 enhance	Kir21 confirm	HEK293 Tl flux	others
CC(C)c1ccc(C2CC(=O)c3cnc(N4CCc5ccccc5C4)nc3C2)cc1 (centres undefined)	i	x	x	x
O=C1c2ccc3c4c(ccc(c24)C(=O)N1c1ccc(O)cc1)C(=O)N(c1ccc(O)cc1)C3=O	i	11*	i	i	CHO-K1 ctr=2.5*;KCNQ1 pot spec=45*;KCNQ2 pot conf=-12;Kir2-1 sel=-30
COc1ccc(CCNC(=O)C(=O)NCC2CCCN2S(=O)(=O)c2cc(C)ccc2C)cc1 (centres undefined)	i	x	x	x
O=C(O)CCC(=O)NNC(=O)CCC1CCCCC1	i	0.21	x	x
CC(C)Cc1nc(SCC(=O)N2CCCC2)c2c(=O)n(C)c(=O)n(C)c2n1	i	6.5*	i	i	CHO-K1 ctr=33*;KCNQ1 pot spec=-10;KCNQ2 pot conf=19*;Kir2-1 sel=-9;KCNQ2 W236L pot=i
COc1ccc(C(=O)C(C)[n+]2ccc(-c3nnc4n3CCCCC4)cc2)cc1 (centres undefined)	i	x	x	x
